Some test systems named below: NCI-H23 lung; NCI-H226 lung; NCI-H322M lung; HOP-62 NSCLC; NCI-H460 lung; HOP-92 NSCLC; NCI-H522 lung; A549/ATCC NSCLC; 786-0 renal; COLO 205 colon.
Common to all, as to assay: NCI-60 one-dose screen, 48 h (100 = growth as untreated, 0 = no growth, -100 = all killed)
Common to all, as to conditions: 10 µM unless noted

Here are results for 14 compounds from PubChem BioAssay (NCI).

This is part of a sample that, as a whole, favours compounds with a hit. Of some 83,000 tested, about 20% had one in any assay.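 The test compound was applied at a single concentration to cells in 96-well plates for 48 hours, and percent growth was recorded.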 Values without a mark were called inactive. Calls of active or inactive are those of the source. Rule for the calls: active = growth percent below 10; inactive = the rest.

Consider `COc1ccc(CNc2nccnn2)cc1`, for which the growth in the assay with NCI-H23 lung was 94.6%; in the assay on NCI-H226 lung, 92%; with NCI-H322M lung it was 103%; with HOP-62 NSCLC, 98.6%; in the assay with NCI-H460 lung, 106%; in the assay on HOP-92 NSCLC it was 108%. Further, the growth is 85.4% in the assay with NCI-H522 lung, 96.9% in the assay on A549/ATCC NSCLC, 107% in the assay on 786-0 renal and 95% in the assay with COLO 205 colon.

As to `Cc1cc(OCc2ccc(C(F)(F)F)cc2)c2c(c1)C(=O)C=C(NCCN1CCCC1)C2=O`, the growth is 84.5% with NCI-H23 lung; 93% with NCI-H226 lung; 80.9% in the assay with NCI-H322M lung; 83.1% with HOP-62 NSCLC; 43.9% in the assay on NCI-H460 lung; 60.1% in the assay on HOP-92 NSCLC. Further, the growth is 87.6% in the assay on NCI-H522 lung, 54.3% in the assay with A549/ATCC NSCLC, 58.5% in the assay with 786-0 renal and -77.4% (active) with COLO 205 colon.

Regarding `O=C(O)c1ccc(=O)[nH]n1`, the growth was 103% with NCI-H23 lung; 107% with NCI-H226 lung; 117% with NCI-H322M lung; 111% in the assay on HOP-62 NSCLC; 112% with NCI-H460 lung; 87.9% in the assay on HOP-92 NSCLC. Besides, the growth in the assay with NCI-H522 lung is 106%; with A549/ATCC NSCLC it was 116%; in the assay with 786-0 renal it was 116%; with COLO 205 colon it was 111%.

Take `Cc1ccc(S(=O)(=O)N(CCc2ccc(Cl)cc2)S(=O)(=O)c2ccc(C)cc2)cc1`: the growth with NCI-H23 lung was 90.9%; in the assay with NCI-H226 lung it was 75.2%; in the assay with NCI-H322M lung, 93.1%; with HOP-62 NSCLC, 103%; with NCI-H460 lung, 101%; in the assay on HOP-92 NSCLC, 88.1%. The growth is 77.4% with NCI-H522 lung, 88.3% in the assay with A549/ATCC NSCLC, 94.4% in the assay with 786-0 renal and 111% with COLO 205 colon.

Take `O=C(NCc1cccc(C(F)(F)F)c1)[C@H](CCC(=O)N1CCN(C2CCCCC2)CC1)N1C(=O)[C@@H](N2C(=O)OC[C@@H]2c2ccccc2)[C@H]1/C(Cl)=C/c1ccccc1`: the growth was 68.4% with NCI-H23 lung; 73.2% in the assay on NCI-H226 lung; 36.4% in the assay on NCI-H322M lung; 55.6% in the assay with HOP-62 NSCLC; 47.8% with NCI-H460 lung; 32.6% in the assay with HOP-92 NSCLC. The growth in the assay with NCI-H522 lung is 33.7%; with A549/ATCC NSCLC it was 37.7%; in the assay with 786-0 renal, 49.9%; in the assay with COLO 205 colon, 40.7%.

On to `C=C1CC2(OC1=O)C(=O)Nc1ccccc12` (stereo not given), for which the growth is 67.7% in the assay on NCI-H23 lung; 72.9% in the assay on NCI-H226 lung; 93.8% in the assay with NCI-H322M lung; 108% with HOP-62 NSCLC; 77.8% in the assay with NCI-H460 lung; 9.19% (active) in the assay on HOP-92 NSCLC. Also, the growth was -45.7% (active) in the assay on NCI-H522 lung, 100% in the assay on A549/ATCC NSCLC, 76.2% with 786-0 renal and 10.3% in the assay on COLO 205 colon.

Consider `COCCOC(=O)C1=C(C)NC(=S)NC1c1ccc2c(c1)OCO2` (stereo not given), for which the growth in the assay with NCI-H23 lung is 96.2%; in the assay with NCI-H226 lung it was 90.2%; in the assay on NCI-H322M lung, 101%; in the assay on HOP-62 NSCLC, 98%; in the assay with NCI-H460 lung, 112%; in the assay with HOP-92 NSCLC it was 108%. The growth was 94.3% in the assay with NCI-H522 lung, 101% in the assay with A549/ATCC NSCLC, 107% with 786-0 renal and 117% in the assay with COLO 205 colon.

On to `NCCN1CCN(c2nccc(-c3ccc4ccccc4c3)n2)CC1`, for which the growth is 87.2% in the assay on NCI-H23 lung; 81.9% in the assay on NCI-H226 lung; 54.4% in the assay with NCI-H322M lung; 74.9% in the assay with HOP-62 NSCLC; 17.6% with NCI-H460 lung; 27.7% with HOP-92 NSCLC. Further, the growth in the assay with NCI-H522 lung is 81.3%; with A549/ATCC NSCLC, 52.3%; in the assay with 786-0 renal, 47.6%; with COLO 205 colon, -78.1% (active).

Take `Cc1[nH]n(-c2ccccc2)c2nc3nncc3c(-c3ccc(Cl)cc3)c12`: the growth in the assay on NCI-H23 lung was 103%; in the assay with NCI-H226 lung, 104%; with NCI-H322M lung, 114%; in the assay on HOP-62 NSCLC it was 110%; in the assay with NCI-H460 lung, 102%; in the assay on HOP-92 NSCLC it was 76.2%. For the same compound, the growth in the assay on NCI-H522 lung is 105%; with A549/ATCC NSCLC, 84.9%; with 786-0 renal it was 100%; in the assay on COLO 205 colon, 111%.

Turning to `COc1cccc(-c2nc3sccn3c2-c2ccnc(NCCCNS(=O)(=O)c3ccc(Cl)cc3)c2)c1`, the growth in the assay on NCI-H23 lung is 54.4%; in the assay on NCI-H226 lung, 42%; in the assay on NCI-H322M lung it was 74.4%; with HOP-62 NSCLC, 88.7%; in the assay with NCI-H460 lung it was 49.9%; in the assay with HOP-92 NSCLC, 72%. The growth was 55.5% in the assay with NCI-H522 lung, 40.8% in the assay on A549/ATCC NSCLC, 58.4% in the assay with 786-0 renal and 44.9% in the assay with COLO 205 colon.

For the compound `Cc1nc2nc(N)nc(N)c2nc1C`, the growth with NCI-H23 lung is 91.5%; in the assay on NCI-H226 lung, 94.6%; in the assay with NCI-H322M lung, 95.1%; in the assay with HOP-62 NSCLC it was 88.6%; in the assay with NCI-H460 lung it was 108%; in the assay on HOP-92 NSCLC it was 87.3%. The growth is 89.8% with NCI-H522 lung, 102% in the assay on A549/ATCC NSCLC, 98.4% in the assay on 786-0 renal and 117% with COLO 205 colon.

With `O=[N+]([O-])c1c(F)cccc1Nc1cccc(F)c1`, the growth is 104% in the assay with NCI-H23 lung; 94.7% with NCI-H226 lung; 108% in the assay with NCI-H322M lung; 102% with HOP-62 NSCLC; 107% in the assay on NCI-H460 lung; 94.6% with HOP-92 NSCLC. For the same compound, the growth with NCI-H522 lung is 92%; in the assay with A549/ATCC NSCLC, 106%; with 786-0 renal, 93.9%; in the assay on COLO 205 colon, 121%.

For `O=C(CCCCN1CCOCC1)Nc1ccc(Cn2nnc3c2C(=O)c2nnn(Cc4ccc(NC(=O)CCCCN5CCOCC5)cc4)c2C3=O)cc1`, the growth was -18% (active) with NCI-H23 lung; -52.2% (active) with NCI-H226 lung; -89.3% (active) with NCI-H322M lung; -59.1% (active) with HOP-62 NSCLC; -39.8% (active) with NCI-H460 lung; -40.3% (active) in the assay on HOP-92 NSCLC. In addition, the growth in the assay with NCI-H522 lung was -68.3% (active); in the assay with A549/ATCC NSCLC, -68.3% (active); with 786-0 renal, -50.5% (active); with COLO 205 colon, -78.8% (active).

In the case of `CC/C(=C(\c1ccc(O)cc1)c1ccc(OCCN(C)CCN(C)C(=O)CCCCC(=O)c2c(C)[nH]c(/C=C3\N=C(c4ccc[nH]4)C=C3OC)c2C)cc1)c1ccccc1`, the growth in the assay with NCI-H23 lung is 94.1%; with NCI-H226 lung, 90.5%; in the assay on NCI-H322M lung it was 88.7%; in the assay with HOP-62 NSCLC, 81%; in the assay with NCI-H460 lung, 76.8%; with HOP-92 NSCLC it was 63.4%. In addition, the growth in the assay with NCI-H522 lung is 84.3%; in the assay with A549/ATCC NSCLC, 88.5%; with 786-0 renal it was 103%; in the assay with COLO 205 colon it was 91.3%.
